# Results taken from article PMC7862700, “An all-to-all approach to the identification of sequence-specific readers for epigenetic DNA modifications on cytosine”.
# Experiments:
# Assay in all cases: DAPPL (digital affinity profiling via proximity ligation, sequencing); 10 mM Tris-HCl pH 7.5, 50 mM NaCl, 1 mM DTT, 4% glycerol, room temperature, 30 min; GST-TFs on glutathione beads, 16-mer random dsDNA library, 0.1% formaldehyde crosslink after washing; high values mean tight binding
# FEV = molecular target: T1, FEV (Homo sapiens, UniProt Q99581 1-238); details: protein: recombinant; tags: N-terminal GST; dsDNA, one strand shown
# T1 sequence: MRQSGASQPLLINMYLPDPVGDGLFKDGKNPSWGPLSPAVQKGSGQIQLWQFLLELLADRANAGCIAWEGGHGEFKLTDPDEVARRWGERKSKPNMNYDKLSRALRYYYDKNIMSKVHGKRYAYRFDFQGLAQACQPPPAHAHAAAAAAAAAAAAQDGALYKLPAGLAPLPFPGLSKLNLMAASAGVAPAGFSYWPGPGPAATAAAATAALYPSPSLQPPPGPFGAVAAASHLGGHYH
# How it was run: (§1)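 Human transcription factors carrying a GST fusion were produced in yeast, bound to glutathione beads, tagged with DNA barcodes and pooled together with a tag-only sample. Each pool was held with 200 nmole of a random double-stranded 16-mer DNA library in Tris/NaCl/DTT/glycerol buffer for 30 min at room temperature, then washed, crosslinked in 0.1% formaldehyde, proximity-ligated with BsaI/T4 ligase (1 h, 37 °C), PCR-amplified and sequenced on an Illumina NextSeq500. Binding signal is the read frequency of each hexamer for a given factor divided by its frequency in the tag-only sample.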
# ETV5 = ETV5 (Homo sapiens, UniProt P41161 1-510); details: protein: recombinant; tags: N-terminal GST; dsDNA, one strand shown
# How it was run: as §1
# HSF1 = HSF1 (Homo sapiens, UniProt Q00613 1-529); details: protein: recombinant; tags: N-terminal GST; chain copies: 3; dsDNA, one strand shown
# How it was run: as §1
# SPIC = molecular target: T2, SPIC (Homo sapiens, UniProt Q8N5J4 1-248); details: protein: recombinant; tags: N-terminal GST; dsDNA, one strand shown
# T2 sequence: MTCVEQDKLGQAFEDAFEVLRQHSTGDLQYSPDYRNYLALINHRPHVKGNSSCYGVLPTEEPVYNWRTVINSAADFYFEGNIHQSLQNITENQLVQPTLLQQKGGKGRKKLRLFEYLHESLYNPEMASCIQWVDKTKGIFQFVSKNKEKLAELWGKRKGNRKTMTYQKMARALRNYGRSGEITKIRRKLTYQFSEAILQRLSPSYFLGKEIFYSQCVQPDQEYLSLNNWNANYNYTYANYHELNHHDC
# How it was run: as §1
# ELF4 = ELF4 (Homo sapiens, UniProt Q99607 1-663); details: protein: recombinant; tags: N-terminal GST; dsDNA, one strand shown
# How it was run: as §1
# ELK4 = molecular target: T3, ELK4 (Homo sapiens, UniProt P28324-2 1-405); details: protein: recombinant; tags: N-terminal GST; dsDNA, one strand shown
# T3 sequence: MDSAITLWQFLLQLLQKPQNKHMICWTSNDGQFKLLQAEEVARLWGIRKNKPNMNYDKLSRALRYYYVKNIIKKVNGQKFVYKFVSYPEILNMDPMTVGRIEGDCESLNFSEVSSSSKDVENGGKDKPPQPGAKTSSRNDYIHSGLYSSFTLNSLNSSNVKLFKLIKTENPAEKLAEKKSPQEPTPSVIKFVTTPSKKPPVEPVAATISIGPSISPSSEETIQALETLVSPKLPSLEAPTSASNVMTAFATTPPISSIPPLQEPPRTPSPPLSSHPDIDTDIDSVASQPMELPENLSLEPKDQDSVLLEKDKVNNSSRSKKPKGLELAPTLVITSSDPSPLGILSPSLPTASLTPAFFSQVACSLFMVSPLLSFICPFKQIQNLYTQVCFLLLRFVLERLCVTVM
# How it was run: as §1
# ETV2 = molecular target: T4, ETV2 (Homo sapiens, UniProt O00321 1-342); details: protein: recombinant; tags: N-terminal GST; dsDNA, one strand shown
# T4 sequence: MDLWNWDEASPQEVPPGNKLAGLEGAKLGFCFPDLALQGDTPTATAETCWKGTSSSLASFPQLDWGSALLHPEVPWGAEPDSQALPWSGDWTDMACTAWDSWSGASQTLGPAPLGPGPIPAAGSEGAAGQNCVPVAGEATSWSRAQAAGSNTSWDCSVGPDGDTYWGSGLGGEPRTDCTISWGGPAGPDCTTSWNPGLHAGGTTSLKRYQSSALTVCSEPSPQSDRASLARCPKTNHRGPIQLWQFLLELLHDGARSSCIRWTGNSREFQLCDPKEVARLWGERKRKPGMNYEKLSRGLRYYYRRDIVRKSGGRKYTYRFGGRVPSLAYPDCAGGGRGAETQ
# How it was run: as §1
# ELF3 = molecular target: T5, ELF3 (Homo sapiens, UniProt P78545 1-371); details: protein: recombinant; tags: N-terminal GST; dsDNA, one strand shown
# T5 sequence: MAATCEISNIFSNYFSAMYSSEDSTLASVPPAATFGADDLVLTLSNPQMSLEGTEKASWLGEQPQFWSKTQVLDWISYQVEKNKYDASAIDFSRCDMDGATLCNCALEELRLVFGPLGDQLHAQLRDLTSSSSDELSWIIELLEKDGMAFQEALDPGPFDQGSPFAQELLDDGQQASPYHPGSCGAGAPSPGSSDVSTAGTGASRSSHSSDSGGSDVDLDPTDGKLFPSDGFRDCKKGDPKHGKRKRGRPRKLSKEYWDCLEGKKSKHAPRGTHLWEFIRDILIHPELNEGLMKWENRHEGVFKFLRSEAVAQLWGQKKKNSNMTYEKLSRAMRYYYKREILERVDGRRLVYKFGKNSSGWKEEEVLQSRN
# How it was run: as §1
# CRX = CRX (Homo sapiens, UniProt O43186 1-299); details: protein: recombinant; tags: N-terminal GST; dsDNA, one strand shown
# How it was run: as §1
# ETV1 = ETV1 (Homo sapiens, UniProt P50549 1-477); details: protein: recombinant; tags: N-terminal GST; dsDNA, one strand shown
# How it was run: as §1
# ERF = molecular target: T6, ERF (Homo sapiens, UniProt P50548 1-548); details: protein: recombinant; tags: N-terminal GST; dsDNA, one strand shown
# T6 sequence: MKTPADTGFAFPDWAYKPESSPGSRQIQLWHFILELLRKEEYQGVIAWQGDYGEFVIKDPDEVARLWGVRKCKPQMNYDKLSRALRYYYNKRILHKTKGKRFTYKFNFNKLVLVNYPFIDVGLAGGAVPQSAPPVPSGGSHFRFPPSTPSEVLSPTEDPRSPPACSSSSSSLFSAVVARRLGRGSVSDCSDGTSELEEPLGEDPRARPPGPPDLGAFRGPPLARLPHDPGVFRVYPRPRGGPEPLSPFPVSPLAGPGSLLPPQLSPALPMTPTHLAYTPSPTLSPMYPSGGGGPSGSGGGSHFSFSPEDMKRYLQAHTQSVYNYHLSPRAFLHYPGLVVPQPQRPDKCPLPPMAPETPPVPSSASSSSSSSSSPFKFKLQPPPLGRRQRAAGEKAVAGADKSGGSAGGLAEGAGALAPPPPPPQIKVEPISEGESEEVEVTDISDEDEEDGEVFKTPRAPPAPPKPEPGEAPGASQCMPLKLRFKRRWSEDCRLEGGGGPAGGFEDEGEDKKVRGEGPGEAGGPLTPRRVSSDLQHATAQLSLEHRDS
# How it was run: as §1
# ETV3L = molecular target: T7, ETV3L (Homo sapiens, UniProt Q6ZN32 1-361); details: protein: recombinant; tags: N-terminal GST; dsDNA, one strand shown
# T7 sequence: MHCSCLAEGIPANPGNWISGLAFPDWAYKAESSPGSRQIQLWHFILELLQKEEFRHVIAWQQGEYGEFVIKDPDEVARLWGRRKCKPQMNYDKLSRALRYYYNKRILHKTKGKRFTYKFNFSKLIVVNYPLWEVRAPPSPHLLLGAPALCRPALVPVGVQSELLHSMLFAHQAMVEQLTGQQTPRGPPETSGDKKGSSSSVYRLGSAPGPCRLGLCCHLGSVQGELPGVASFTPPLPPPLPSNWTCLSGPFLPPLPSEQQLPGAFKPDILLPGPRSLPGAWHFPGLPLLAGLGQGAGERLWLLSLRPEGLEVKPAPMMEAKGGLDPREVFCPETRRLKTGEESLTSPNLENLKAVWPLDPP
# How it was run: as §1
# ETS2 = molecular target: T8, ETS2 (Homo sapiens, UniProt P15036 1-469); details: protein: recombinant; tags: N-terminal GST; dsDNA, one strand shown
# T8 sequence: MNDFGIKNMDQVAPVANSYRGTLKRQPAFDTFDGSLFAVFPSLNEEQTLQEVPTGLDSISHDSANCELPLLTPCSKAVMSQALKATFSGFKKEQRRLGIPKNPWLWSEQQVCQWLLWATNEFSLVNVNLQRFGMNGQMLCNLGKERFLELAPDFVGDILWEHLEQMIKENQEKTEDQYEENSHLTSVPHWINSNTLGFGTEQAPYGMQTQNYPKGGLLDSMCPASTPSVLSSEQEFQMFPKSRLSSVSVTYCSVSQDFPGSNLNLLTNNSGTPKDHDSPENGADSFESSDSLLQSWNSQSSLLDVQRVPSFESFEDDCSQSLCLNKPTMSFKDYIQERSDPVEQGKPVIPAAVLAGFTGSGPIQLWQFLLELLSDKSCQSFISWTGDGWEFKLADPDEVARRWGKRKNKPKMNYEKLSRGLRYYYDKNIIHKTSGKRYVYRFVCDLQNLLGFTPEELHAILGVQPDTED
# How it was run: as §1
# SPDEF = molecular target: T9, SPDEF (Homo sapiens, UniProt O95238 1-335); details: protein: recombinant; tags: N-terminal GST; dsDNA, one strand shown
# T9 sequence: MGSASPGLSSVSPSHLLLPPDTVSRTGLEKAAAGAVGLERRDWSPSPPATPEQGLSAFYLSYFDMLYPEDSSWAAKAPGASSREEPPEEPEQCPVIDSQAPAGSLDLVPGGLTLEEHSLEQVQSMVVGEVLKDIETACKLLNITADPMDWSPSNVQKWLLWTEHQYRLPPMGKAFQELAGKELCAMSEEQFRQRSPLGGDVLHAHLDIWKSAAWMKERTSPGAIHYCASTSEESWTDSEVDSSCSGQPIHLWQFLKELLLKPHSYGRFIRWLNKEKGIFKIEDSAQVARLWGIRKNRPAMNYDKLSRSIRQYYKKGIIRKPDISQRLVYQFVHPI
# How it was run: as §1
# ETV7 = molecular target: T10, ETV7 (Homo sapiens, UniProt Q9Y603 1-341); details: protein: recombinant; tags: N-terminal GST; dsDNA, one strand shown
# T10 sequence: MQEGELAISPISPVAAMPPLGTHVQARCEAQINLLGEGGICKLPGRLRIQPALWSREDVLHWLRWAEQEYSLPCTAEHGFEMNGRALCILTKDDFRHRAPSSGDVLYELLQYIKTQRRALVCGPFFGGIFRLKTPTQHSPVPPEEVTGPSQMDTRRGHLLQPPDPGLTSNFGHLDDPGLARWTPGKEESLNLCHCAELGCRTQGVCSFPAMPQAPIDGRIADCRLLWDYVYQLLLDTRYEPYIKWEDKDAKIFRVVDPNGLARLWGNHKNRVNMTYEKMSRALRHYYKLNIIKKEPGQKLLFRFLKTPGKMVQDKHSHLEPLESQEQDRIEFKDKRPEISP
# How it was run: as §1
# ELF5 = molecular target: T11, ELF5 (Homo sapiens, UniProt Q9UKW6-2 1-255); details: protein: recombinant; tags: N-terminal GST; dsDNA, one strand shown
# T11 sequence: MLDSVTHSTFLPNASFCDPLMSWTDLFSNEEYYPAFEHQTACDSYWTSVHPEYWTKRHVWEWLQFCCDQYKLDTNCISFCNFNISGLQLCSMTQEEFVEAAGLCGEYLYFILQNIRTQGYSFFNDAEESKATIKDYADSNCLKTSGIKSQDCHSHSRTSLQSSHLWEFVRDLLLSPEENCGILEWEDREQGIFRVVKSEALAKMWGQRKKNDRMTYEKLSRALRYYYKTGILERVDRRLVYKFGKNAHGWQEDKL
# How it was run: as §1
# ETV3 = molecular target: T12, ETV3 (Homo sapiens, UniProt P41162-2 1-143); details: protein: recombinant; tags: N-terminal GST; dsDNA, one strand shown
# T12 sequence: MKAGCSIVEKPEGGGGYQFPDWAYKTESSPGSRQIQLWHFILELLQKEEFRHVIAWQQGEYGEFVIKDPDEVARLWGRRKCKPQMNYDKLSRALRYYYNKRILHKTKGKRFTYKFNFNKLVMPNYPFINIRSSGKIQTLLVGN
# How it was run: as §1
# ETV6 = ETV6 (Homo sapiens, UniProt P41212 1-452); details: protein: recombinant; tags: N-terminal GST; dsDNA, one strand shown
# How it was run: as §1
# Chain of ETV1 (P50549 whole entry): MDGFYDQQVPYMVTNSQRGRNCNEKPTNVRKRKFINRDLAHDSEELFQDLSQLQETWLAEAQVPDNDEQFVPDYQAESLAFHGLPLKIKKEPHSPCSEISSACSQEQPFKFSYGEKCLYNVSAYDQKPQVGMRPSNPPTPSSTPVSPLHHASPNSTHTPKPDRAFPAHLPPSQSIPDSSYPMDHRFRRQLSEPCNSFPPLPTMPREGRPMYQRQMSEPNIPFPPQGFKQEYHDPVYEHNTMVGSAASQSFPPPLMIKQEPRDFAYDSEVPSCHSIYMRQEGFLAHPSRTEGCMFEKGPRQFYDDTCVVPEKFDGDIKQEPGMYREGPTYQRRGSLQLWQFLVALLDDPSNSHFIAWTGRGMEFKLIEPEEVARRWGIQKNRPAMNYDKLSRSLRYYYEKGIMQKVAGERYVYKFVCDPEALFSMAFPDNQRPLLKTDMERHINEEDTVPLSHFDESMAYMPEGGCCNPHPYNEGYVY
# Chain of HSF1 (Q00613 whole entry): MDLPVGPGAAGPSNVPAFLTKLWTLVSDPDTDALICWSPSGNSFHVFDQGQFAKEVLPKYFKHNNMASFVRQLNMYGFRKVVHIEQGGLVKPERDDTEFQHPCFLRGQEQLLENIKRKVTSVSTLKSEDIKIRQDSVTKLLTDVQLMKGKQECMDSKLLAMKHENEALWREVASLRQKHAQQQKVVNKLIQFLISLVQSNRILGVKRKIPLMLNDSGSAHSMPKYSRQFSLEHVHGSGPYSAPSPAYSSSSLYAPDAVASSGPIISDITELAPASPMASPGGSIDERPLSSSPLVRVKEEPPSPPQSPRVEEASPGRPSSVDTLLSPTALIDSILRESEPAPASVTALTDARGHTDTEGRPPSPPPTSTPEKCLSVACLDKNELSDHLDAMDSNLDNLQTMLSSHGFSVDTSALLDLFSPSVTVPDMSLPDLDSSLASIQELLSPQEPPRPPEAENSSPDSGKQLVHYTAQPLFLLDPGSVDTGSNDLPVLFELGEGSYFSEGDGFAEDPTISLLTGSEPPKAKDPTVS
# Chain of ELF4 (Q99607 whole entry): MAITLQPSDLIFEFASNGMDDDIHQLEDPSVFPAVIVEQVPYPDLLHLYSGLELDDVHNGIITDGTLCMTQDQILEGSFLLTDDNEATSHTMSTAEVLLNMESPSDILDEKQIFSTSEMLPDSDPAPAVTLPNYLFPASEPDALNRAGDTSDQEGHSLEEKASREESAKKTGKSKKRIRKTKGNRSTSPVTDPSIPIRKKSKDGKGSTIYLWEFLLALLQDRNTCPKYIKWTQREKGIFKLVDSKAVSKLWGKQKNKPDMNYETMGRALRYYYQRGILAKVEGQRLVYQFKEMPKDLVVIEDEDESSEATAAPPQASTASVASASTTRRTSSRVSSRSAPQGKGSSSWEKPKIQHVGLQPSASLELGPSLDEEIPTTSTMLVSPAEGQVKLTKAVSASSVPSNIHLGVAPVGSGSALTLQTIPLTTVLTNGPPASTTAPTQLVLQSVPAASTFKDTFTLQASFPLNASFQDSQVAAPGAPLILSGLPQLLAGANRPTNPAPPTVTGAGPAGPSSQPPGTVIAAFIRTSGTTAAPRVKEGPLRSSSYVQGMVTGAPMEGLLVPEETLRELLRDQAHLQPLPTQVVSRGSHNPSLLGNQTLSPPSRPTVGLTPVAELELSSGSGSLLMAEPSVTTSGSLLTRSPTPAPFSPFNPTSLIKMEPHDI
# Chain of CRX (O43186 whole entry): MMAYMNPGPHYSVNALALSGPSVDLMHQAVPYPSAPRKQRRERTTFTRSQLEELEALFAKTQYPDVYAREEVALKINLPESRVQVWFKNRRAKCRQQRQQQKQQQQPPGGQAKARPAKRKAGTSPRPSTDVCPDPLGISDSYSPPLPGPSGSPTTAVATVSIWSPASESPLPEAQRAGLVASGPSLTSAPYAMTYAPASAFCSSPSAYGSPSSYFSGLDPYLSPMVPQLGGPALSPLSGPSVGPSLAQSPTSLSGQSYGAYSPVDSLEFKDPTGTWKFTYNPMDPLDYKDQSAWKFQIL
# Chain of ETV6 (P41212 whole entry): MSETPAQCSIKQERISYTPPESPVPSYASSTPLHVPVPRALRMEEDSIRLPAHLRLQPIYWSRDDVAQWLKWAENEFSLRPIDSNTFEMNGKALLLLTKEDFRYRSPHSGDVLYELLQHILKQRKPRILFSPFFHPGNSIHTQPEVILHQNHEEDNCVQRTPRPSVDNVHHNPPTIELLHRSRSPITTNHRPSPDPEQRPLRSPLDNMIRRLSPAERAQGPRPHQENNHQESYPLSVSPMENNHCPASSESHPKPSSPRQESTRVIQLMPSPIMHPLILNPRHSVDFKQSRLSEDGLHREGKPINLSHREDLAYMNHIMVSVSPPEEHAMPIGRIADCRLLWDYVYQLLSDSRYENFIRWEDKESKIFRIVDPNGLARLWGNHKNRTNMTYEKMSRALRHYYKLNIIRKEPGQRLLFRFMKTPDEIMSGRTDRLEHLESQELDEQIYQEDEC
# Chain of ETV5 (P41161 whole entry): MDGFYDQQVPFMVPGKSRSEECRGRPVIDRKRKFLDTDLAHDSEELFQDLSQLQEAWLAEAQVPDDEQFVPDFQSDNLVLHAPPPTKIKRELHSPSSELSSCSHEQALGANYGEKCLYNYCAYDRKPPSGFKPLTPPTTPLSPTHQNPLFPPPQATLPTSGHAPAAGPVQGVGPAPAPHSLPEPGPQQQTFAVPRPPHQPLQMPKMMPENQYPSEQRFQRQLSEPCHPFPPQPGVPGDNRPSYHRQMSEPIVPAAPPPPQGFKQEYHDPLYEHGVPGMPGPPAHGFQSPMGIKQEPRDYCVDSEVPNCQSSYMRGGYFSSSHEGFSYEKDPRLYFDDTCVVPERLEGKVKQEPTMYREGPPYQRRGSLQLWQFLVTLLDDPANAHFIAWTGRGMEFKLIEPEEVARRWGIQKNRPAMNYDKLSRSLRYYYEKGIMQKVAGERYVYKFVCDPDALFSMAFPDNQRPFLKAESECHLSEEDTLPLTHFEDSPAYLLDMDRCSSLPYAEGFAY
sequence,measurement,setting,value
ACTTTT,binding signal,FEV,"1.25 fold enrichment (6-mer frequency, TF over GST control)"
same,binding signal,ETV5,"1.27 fold enrichment (6-mer frequency, TF over GST control)"
same,binding signal,HSF1,"1.25 fold enrichment (6-mer frequency, TF over GST control)"
same,binding signal,SPIC,"1.35 fold enrichment (6-mer frequency, TF over GST control)"
same,binding signal,ELF4,"1.32 fold enrichment (6-mer frequency, TF over GST control)"
same,binding signal,ELK4,"1.25 fold enrichment (6-mer frequency, TF over GST control)"
same,binding signal,ETV2,"1.25 fold enrichment (6-mer frequency, TF over GST control)"
same,binding signal,ELF3,"1.45 fold enrichment (6-mer frequency, TF over GST control)"
same,binding signal,CRX,"1.25 fold enrichment (6-mer frequency, TF over GST control)"
same,binding signal,ETV1,"1.32 fold enrichment (6-mer frequency, TF over GST control)"
same,binding signal,ERF,"1.26 fold enrichment (6-mer frequency, TF over GST control)"
same,binding signal,ETV3L,"1.25 fold enrichment (6-mer frequency, TF over GST control)"
same,binding signal,ETS2,"1.25 fold enrichment (6-mer frequency, TF over GST control)"
same,binding signal,SPDEF,"1.25 fold enrichment (6-mer frequency, TF over GST control)"
same,binding signal,ETV7,"1.36 fold enrichment (6-mer frequency, TF over GST control)"
same,binding signal,ELF5,"1.26 fold enrichment (6-mer frequency, TF over GST control)"
same,binding signal,ETV3,"1.31 fold enrichment (6-mer frequency, TF over GST control)"
same,binding signal,ETV6,"1.34 fold enrichment (6-mer frequency, TF over GST control)"
